Screens from PubChem.
PI5P4Ka inh – qHTS for Inhibitors of phosphatidylinositol 5-phosphate 4-kinase (PI5P4K) | Phosphatidylinositol 5-phosphate 4-kinase type-2 alpha (Homo sapiens), P48426 | PI5P4Kalpha enzyme, ADP-Glo luminescence, 60 min; stronger effect = lower value | max response, % | 330,000 tested, 1.2% active; active = max response of -50% or lower; inconclusive = between -30% and -50%; inactive = -30% or higher; also: value at the top dose of about 77 µM; % is scaled to controls: 0 for no effect and ±100 for the full control effect
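Human PI5P4Kalpha with substrate in 0.038 M HEPES pH 7.4, 0.28 mM EGTA, 0.1% CHAPS, 5% DMSO; reaction started with 5 microM ATP (final), 60 min at room temperature. ADP formed read by ADP-Glo luminescence.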
G9a block – qHTS Assay for Inhibitors of Histone Lysine Methyltransferase G9a | Histone-lysine N-methyltransferase EHMT2 (Homo sapiens), Q96KQ7 | G9a H3K9 monomethylation, AlphaScreen, 2 h | Potency, µM (doses to about 102 µM), for inactives: at the top dose activity, negative = inhibition, actives largely listed as inhibitors | 350,000 tested, 8.8% active | AID 504332, 2011; also: potency is read from the fitted curve at half-maximal effect; % is scaled to controls: 0 for no effect and ±100 for the full control effect; nearly all actives have a fitted effect of over 75% in size
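Chemiluminescent proximity detection of H3K9 monomethylation, read after 10 min bead incubation in the dark. Reaction: 20 nM G9a, 500 nM biotin-H3K9 peptide, 20 uM SAM cofactor, 2 h, room temperature, following 15 min enzyme-compound preincubation.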
JMJD2A Tudor – qHTS Assay for Inhibitors of JMJD2A-Tudor Domain; Lysine-specific demethylase 4A (Homo sapiens), O75164; AlphaScreen JMJD2A-Tudor / H3K4me3 peptide binding; Potency, µM (top dose mostly 114 µM), for inactives: top-dose activity change, negative = inhibition, hits mostly inhibitors; 390,000 tested, 4.4% active; AID 504339, 2011; also: potency is read from the fitted curve at half-maximal effect; % is scaled to controls: 0 for no effect and ±100 for the full control effect; nearly all actives have a fitted effect of over 50% in size
PLK1 PBD block – qHTS for Inhibitors of PLK1-PDB (polo-like kinase 1 - polo-box domain): Primary Screen. Plk1 PBD binding of FITC phosphopeptide, fluorescence polarization. Potency, µM, for the others: max response, negative = inhibition, usual class: inhibitors. 360,000 tested, 2.8% active. AID 720504, 2013; also: potency is read from the fitted curve at half-maximal effect; series mostly up to about 57 µM; % is scaled to controls: 0 for no effect and ±100 for the full control effect; nearly all actives have a fitted effect of over 65% in size
Target sequence (P53350 whole entry, looked up, the tested form may be a part): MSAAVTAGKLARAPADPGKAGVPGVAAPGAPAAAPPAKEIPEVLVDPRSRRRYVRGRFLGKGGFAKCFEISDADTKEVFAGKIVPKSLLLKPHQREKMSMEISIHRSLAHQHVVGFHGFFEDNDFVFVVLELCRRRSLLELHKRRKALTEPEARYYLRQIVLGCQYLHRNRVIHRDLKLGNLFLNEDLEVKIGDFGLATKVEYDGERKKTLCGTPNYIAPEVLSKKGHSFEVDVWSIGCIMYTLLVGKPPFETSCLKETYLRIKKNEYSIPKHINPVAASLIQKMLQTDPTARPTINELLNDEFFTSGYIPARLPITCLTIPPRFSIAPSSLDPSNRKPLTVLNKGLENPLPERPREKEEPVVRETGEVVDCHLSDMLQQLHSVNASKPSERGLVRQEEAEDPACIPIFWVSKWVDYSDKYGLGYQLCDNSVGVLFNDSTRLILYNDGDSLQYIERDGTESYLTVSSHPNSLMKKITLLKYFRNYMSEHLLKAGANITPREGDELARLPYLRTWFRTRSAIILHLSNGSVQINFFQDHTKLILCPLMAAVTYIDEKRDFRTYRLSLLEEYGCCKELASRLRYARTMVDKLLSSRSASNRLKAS
BAZ2B inh – qHTS Assay for Inhibitors of BAZ2B | Potency, µM (doses to about 114 µM), inactives show at the highest dose activity change, negative = inhibition, usual class: inhibitors | AlphaScreen BAZ2B-H3K14Ac peptide displacement | 360,000 tested, 4.4% active | Bromodomain adjacent to zinc finger domain protein 2B (Homo sapiens), Q9UIF8; also: potency is read from the fitted curve at half-maximal effect; % is scaled to controls: 0 for no effect and ±100 for the full control effect; nearly all actives have a fitted effect of over 60% in size
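Protein-peptide AlphaScreen: BAZ2B 50 nM, b-H3K14Ac 50 nM, 1x PBS pH 7.4 + 0.01% Tween-20. Preincubation 30 min RT; cpd 30 min RT (top 110 uM); beads 20 min RT, light-protected.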
HP1b binding inh – HTS for Inhibitors of HP1-beta Chromodomain Interactions with Methylated Histone Tails; Chromobox protein homolog 1 (Homo sapiens), P83916; AlphaScreen HP1-beta / biotin-H3K9me3 peptide binding; Potency, µM (highest dose often 114 µM), for the others: at the top dose activity change, negative = inhibition, actives largely listed as inhibitors; 390,000 tested, 0.56% active; AID 540317, 2011; also: potency is read from the fitted curve at half-maximal effect; nearly all actives have a fitted effect of over 70% in size
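HP1-beta protein (50 nM final) preincubated 30 min at room temperature with biotinylated H3(1-18)K9me3 peptide (50 nM) in PBS pH 7.4, 0.01% Tween-20, then compound added for 30 min. AlphaScreen streptavidin donor/nickel chelate acceptor beads (10 ug/mL final), 30 min dark, luminescence read.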
Active calls of the source: *; ? = inconclusive; / = no result given; [ ] = remark or other dose. A selection: hits, their analogues and other compounds. The true share with any hit is near 12%. Unless noted, calls follow the shape of the dose curve; as a rule, active = well fitted curve in the direction sought with a large enough effect; inconclusive = small, poorly fitted or top-dose-only effect, or another doubt; inactive = no such curve, though single readings can be large; an effect the other way counts as inactive or inconclusive.

SMILES | PI5P4Ka inh | G9a block | JMJD2A Tudor | PLK1 PBD block | BAZ2B inh | HP1b binding inh
COc1ccc(C/C(C)=N/NC(=S)Nc2ccc(C)c(C)c2)cc1 | -14 | 28µM* | 32µM* | ? | 1% | -30%
O=C(Nc1ccccc1Cl)N1CCN(c2ccc3nnc(-c4ccccc4)n3n2)CC1 | 4 | 50µM* | -15% | 1% | -30% | 26%
Cn1c(=O)c(-c2cc(F)cc(F)c2)nc2cnc(N3CCNCC3)nc21 | / | -4%[0.501 µM] | / | / | / | /
O=[N+]([O-])c1cccnc1-n1cnc2ccccc21 | -1 | 45µM* | -6% | -1% | -11% | 21%
CCOc1ccccc1NC(=O)COC(=O)c1nc2nccc(C)n2n1 | 2 | / | -4% | -3% | / | 9%[57 µM]
CCC(C(=O)NC1CCCC1)n1c(-c2ccncc2)nc2ccccc21 (stereo not given) | 1 | / | / | 0% | / | /
N#Cc1ccc(CN2CCC3(CC2)CCN(C(=O)c2csnn2)CC3)cc1 | / | -8%[12.7 µM] | / | / | / | /
Cc1ccc(Cl)cc1NC(=O)N1CCC2(CC1)Oc1ccccc1C(=O)N2Cc1ccccc1F | / | 0%[59 µM] | -3% | / | 0% | 59%
Cc1ccc(C(=O)CNc2ccc(Cl)cc2)cc1 | -3 | ? | -23% | -12% | ? | 17%
O=c1ccn([C@@H]2O[C@H](COP(=O)(O)O)[C@@H](O)[C@H]2O)c(=O)[nH]1 | / | 32%[59 µM] | / | / | / | /
CC1CCN(S(=O)(=O)c2ccc3c(c2)N(CC(=O)NC(C)C)C(=O)CS3)CC1 | / | 5%[59 µM] | -15% | / | 0% | 15%
CC(=O)/C(=N/Nc1ccccc1Cl)Sc1nnc(C(O)c2ccccc2)n1-c1ccccc1 (stereo not given) | -2 | 10µM* | ? | -27% | -3% | 21%
COc1cc2c(cc1OC)C1=C(C#N)CC/C(=N\S(=O)(=O)c3ccccc3)N1CC2 | -2 | 79µM* | -30% | 1% | -5% | 29%
O=C(COC(=O)c1ccc(O)cc1)Nc1cccc(S(=O)(=O)NC2=NCCCCC2)c1 | 0 | / | -10% | -4% | -6% | 1%
C=CCn1c(SCC(=O)NC(=O)NCc2ccco2)nc2sc(C)c(C)c2c1=O | -5 | 20% | -6%[57.1 µM] | -16% | 18% | 40%
Cc1ccc(N2CCN(S(=O)(=O)c3c(C)noc3C)CC2C)cc1 (stereo not given) | 9 | 0% | -26% | 2% | -19% | 21%
O=C(CN1CCOCC1)Nc1ccc2c(c1)OCCO2 | 1 | 20µM* | 32µM* | 0% | 50µM* | ?
Cc1occc1C(=O)NNC(=O)Cc1ccccc1 | / | 0.2µM* | -8% | -9% | 1% | 19%
COc1ccc(-n2c(=O)c(-c3ccccc3)nc3cnc(N4CCOCC4)nc32)cc1 | / | 3%[0.501 µM] | / | / | / | /
COc1ccc(OC)c(-n2c(=S)[nH]c3cc(C(=O)N4CCC(C(N)=O)CC4)ccc3c2=O)c1 | 1 | ? | 16µM* | -1% | 0% | 57%
COc1cc(F)c(S(=O)(=O)N2CCN(S(=O)(=O)c3ccc4c(c3)OCCO4)CC2)c(F)c1 | / | / | -7% | / | / | /
O=C(CCc1ccccc1)NNC(=O)c1ccccc1Br | -9 | 28µM* | -24% | -7% | -4% | 20%
C#CCOCCOCCOCCNc1nc(N2CCN(C(=O)[C@H]([C@@H](C)CC)n3cc(CCC(=O)O)nn3)CC2)nc(N2CCN(C(=O)[C@H](CCCCN)n3cc(CCCC)nn3)CC2)n1 | 2 | / | -7% | -1% | / | 20%
S=c1[nH]nc(C23CC4CC(CC(C4)C2)C3)n1Cc1ccco1 | 5 | -9%[0.0925 µM] | 50µM* | -7% | ? | 4%
CCCCNC(=S)NCCCc1cnc[nH]1 | / | / | -18% | / | / | /
O=C(CCCCCCCC(=O)NNC(=O)Nc1ccccc1)NNC(=O)Nc1ccccc1 | -6 | -48%[59 µM] | 79µM* | -13% | 79µM* | 4%
